For 3 compounds, outcome and AC50 results are on record in PubChem BioAssay (EPA / NIEHS).

Each structure is given as a SMILES string. Calls of active or inactive are those of the source. The calls were made as follows: active = hit-call score of the fitted dose curve at least 0.9, where 1 is the maximum; inactive = score below 0.9.

Settings in all cases: mRNA level, 48 h; actives raise or lower the signal
Read-out in test [1]: matrix metalloproteinase-10 (MMP10), MMP10 (gene 4319)
As to the kind of experiment: LTEA_HepaRG_MMP10: Life Technologies and Expression Analysis (LTEA) Assay for matrix metalloproteinase-10 (MMP10) using HepaRG (AID 2283517). Put shortly: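 HepaRG, collagen I, ~100,000 cells/well; serum-free induction medium; 48 h exposure, duplicate, 8-pt half-log to 100 uM, 0.5% DMSO. Readout: TaqMan qRT-PCR, normalized to ACTB/GAPDH/POLR2A; bidirectional fit vs DMSO.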

Read-out in a further test: MYC, MYC (gene 4609)
The test can be described thus: LTEA_HepaRG_MYC: Life Technologies and Expression Analysis (LTEA) Assay for MYC using HepaRG (AID 2283518). Put shortly:
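Differentiated human HepaRG cells, plated 48 h then switched to serum-free induction medium, were exposed in duplicate for 48 h to 8-point half-log series up to 100 uM in 0.5% DMSO. MYC mRNA measured by qRT-PCR, normalized to ACTB/GAPDH/POLR2A.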

Read-out in test [2]: matrix metalloproteinase-3 (MMP3), MMP3 (gene 4314)
The test can be described thus: LTEA_HepaRG_MMP3: Life Technologies and Expression Analysis (LTEA) Assay for matrix metalloproteinase-3 (MMP3) using HepaRG (AID 2283519). Put shortly: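 Differentiated human HepaRG cells, plated 48 h on collagen I, were exposed in duplicate for 48 h in serum-free induction medium to eight half-log concentrations up to 100 uM in 0.5% DMSO. MMP3 mRNA was quantified by TaqMan qRT-PCR, normalised to ACTB, GAPDH and POLR2A.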

Read-out in test [3]: Paternally Expressed 10 (PEG10), PEG10 (gene 23089)
As to the kind of experiment: LTEA_HepaRG_PEG10: Life Technologies and Expression Analysis (LTEA) Assay for Paternally Expressed 10 (PEG10) using HepaRG (AID 2283520). Put shortly: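 Chemicals tested on HepaRG cells for 48 h, highest concentration 100 uM. PEG10 expression assessed by qRT-PCR relative to DMSO control.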

Read-out in test [4]: Protein phosphatase 2A (PPP2R4), PTPA (gene 5524)
The test can be described thus: LTEA_HepaRG_PPP2R4: Life Technologies and Expression Analysis (LTEA) Assay for Protein phosphatase 2A (PPP2R4) using HepaRG (AID 2283522). The method, boiled down:
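Gene-expression endpoint in HepaRG hepatic cells: 48 h treatment across eight half-log concentrations up to 100 uM in 0.5% DMSO. PPP2R4 mRNA by qRT-PCR, normalized to three endogenous control genes.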

Read-out in test [5]: Phosphatase and tensin (PTEN), PTEN (gene 5728)
As to the kind of experiment: LTEA_HepaRG_PTEN: Life Technologies and Expression Analysis (LTEA) Assay for Phosphatase and tensin (PTEN) using HepaRG (AID 2283523). The method, boiled down: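 Differentiated human HepaRG cells, plated 48 h then switched to serum-free induction medium, were exposed in duplicate for 48 h to eight half-log concentrations up to 100 uM in 0.5% DMSO. PTEN mRNA measured by TaqMan qRT-PCR, normalized to ACTB/GAPDH/POLR2A, bidirectional fit versus DMSO.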

Read-out in test [6]: solute carrier (SLC22A1), SLC22A1 (gene 6580)
As to the kind of experiment: LTEA_HepaRG_SLC22A1: Life Technologies and Expression Analysis (LTEA) Assay for solute carrier (SLC22A1) using HepaRG (AID 2283524). Put shortly: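 Human HepaRG cells were plated 48 h, switched to serum-free induction medium, then exposed in duplicate for 48 h to 8-point half-log series from 100 uM in 0.5% DMSO. SLC22A1 mRNA measured by qRT-PCR, normalized to ACTB/GAPDH/POLR2A, fitted bidirectionally versus DMSO.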

Read-out in test [7]: Pyruvate Dehydrogenase Kinase 4 (PDK4), PDK4 (gene 5166)
The test can be described thus: LTEA_HepaRG_PDK4: Life Technologies and Expression Analysis (LTEA) Assay for Pyruvate Dehydrogenase Kinase 4 (PDK4) using HepaRG (AID 2283525). The method, boiled down:
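Differentiated human HepaRG cells, pre-cultured 48 h, were exposed in duplicate for 48 h in serum-free induction medium to eight half-log concentrations up to 100 uM in 0.5% DMSO. PDK4 mRNA was quantified by qRT-PCR, normalized to ACTB, GAPDH and POLR2A, bidirectional fitting versus DMSO.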

Read-out in test [8]: NAD(P)H dehydrogenase [quinone] 1 (NQO1), NQO1 (gene 1728)
The test can be described thus: LTEA_HepaRG_NQO1: Life Technologies and Expression Analysis (LTEA) Assay for NAD(P)H dehydrogenase [quinone] 1 (NQO1) using HepaRG (AID 2283526). Put shortly:
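Human HepaRG hepatic cells received chemicals for 48 h in serum-free induction medium with 0.5% DMSO, up to 100 uM. Expression was assessed by TaqMan qRT-PCR against housekeeping controls and fitted bidirectionally against DMSO.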

Read-out in test [9]: Nuclear factor erythroid 2-related factor 2 (Homo sapiens) (UniProt Q16236)
The test can be described thus: LTEA_HepaRG_NFE2L2: Life Technologies and Expression Analysis (LTEA) Assay for Nuclear factor erythroid 2-related factor 2 (NFE2L2) Transcription Factor using HepaRG (AID 2283527).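 Also: TaqMan qRT-PCR transcript level normalised to ACTB GAPDH and POLR2A housekeeping genes.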 The method, boiled down: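 Differentiated human HepaRG cells in serum-free induction medium were exposed for 48 h to eight concentrations (top 100 uM, half-log dilutions, 0.5% DMSO), in duplicate. NFE2L2 mRNA was quantified by TaqMan qRT-PCR, normalized to ACTB, GAPDH and POLR2A, with bidirectional fitting versus DMSO.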

Read-out in test [10]: succinate dehydrogenase complex iron sulfur subunit B (SDHB), SDHB (gene 6390)
As to the kind of experiment: LTEA_HepaRG_SDHB: Life Technologies and Expression Analysis (LTEA) Assay for succinate dehydrogenase complex iron sulfur subunit B (SDHB) using HepaRG (AID 2283528). Put shortly:
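HepaRG, 48 h exposure, 8-pt half-log series from 100 uM in 0.5% DMSO, duplicates. Readout: SDHB mRNA by Fluidigm qRT-PCR vs housekeeping genes; bidirectional fit relative to DMSO.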

Read-out in test [11]: Signal transducer and activator of transcription 3 (Homo sapiens) (UniProt P40763)
The test can be described thus: LTEA_HepaRG_STAT3: Life Technologies and Expression Analysis (LTEA) Assay for Signal transducer and activator of transcription (STAT3) using HepaRG (AID 2283529). The method, boiled down:
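Differentiated human HepaRG cells in serum-free induction medium were exposed in duplicate for 48 h to eight half-log concentrations up to 100 uM in 0.5% DMSO. STAT3 mRNA was quantified by TaqMan qRT-PCR, normalized to ACTB, GAPDH and POLR2A, and fitted bidirectionally against DMSO.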

Read-out in test [12]: solute carrier (SLCO1B1), SLCO1B1 (gene 10599)
The test can be described thus: LTEA_HepaRG_SLCO1B1: Life Technologies and Expression Analysis (LTEA) Assay for solute carrier (SLCO1B1) using HepaRG (AID 2283530). Put shortly: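 Differentiated human HepaRG cells, plated 48 h, switched to serum-free induction medium and exposed in duplicate for 48 h to 8 half-log concentrations (top 100 uM) in 0.5% DMSO. SLCO1B1 mRNA by TaqMan qRT-PCR, normalized to ACTB/GAPDH/POLR2A.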

Read-out in test [13]: sulfotransferase 2A1 (SULT2A1), SULT2A1 (gene 6822)
The test can be described thus: LTEA_HepaRG_SULT2A1: Life Technologies and Expression Analysis (LTEA) Assay for sulfotransferase 2A1 (SULT2A1) using HepaRG (AID 2283531). Put shortly:
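Differentiated human HepaRG cells in serum-free induction medium were exposed for 48 h to eight half-log concentrations (top 100 uM, 0.5% DMSO). SULT2A1 mRNA was measured by qRT-PCR, normalized to ACTB, GAPDH and POLR2A, and fitted bidirectionally against DMSO.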

Read-out in test [14]: Transforming Growth Factor (TGFA), TGFA (gene 7039)
As to the kind of experiment: LTEA_HepaRG_TGFA: Life Technologies and Expression Analysis (LTEA) Assay for Transforming Growth Factor (TGFA) using HepaRG (AID 2283532). The method, boiled down: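 Differentiated human HepaRG cells, plated 48 h then switched to serum-free induction medium, were exposed in duplicate for 48 h to 8-point half-log series from 100 uM in 0.5% DMSO. TGFA mRNA measured by qRT-PCR, normalized to ACTB/GAPDH/POLR2A, bidirectional fit versus DMSO.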

Read-out in test [15]: Transforming Growth Factor (TGFB1), TGFB1 (gene 7040)
As to the kind of experiment: LTEA_HepaRG_TGFB1: Life Technologies and Expression Analysis (LTEA) Assay for Transforming Growth Factor (TGFB1) Transporter using HepaRG (AID 2283533). Put shortly:
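Differentiated human HepaRG cells in serum-free induction medium were exposed in duplicate for 48 h to eight concentrations (top 100 uM, half-log steps, 0.5% DMSO). TGFB1 mRNA was quantified by qRT-PCR, normalized to ACTB, GAPDH, POLR2A, and fitted bidirectionally against DMSO.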

Read-out in the next test: TIMP1, TIMP1 (gene 7076)
The test can be described thus: LTEA_HepaRG_TIMP1: Life Technologies and Expression Analysis (LTEA) Assay for TIMP1 using HepaRG (AID 2283534).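 Also: TaqMan qRT-PCR signal normalized to ACTB GAPDH and POLR2A housekeeping genes.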 Put shortly:
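Differentiated human HepaRG cells in serum-free induction medium were exposed 48 h to chemicals (8 half-log concentrations, top 100 uM, 0.5% DMSO). TIMP1 mRNA was quantified by TaqMan qRT-PCR, normalized to ACTB/GAPDH/POLR2A; bidirectional fit versus DMSO.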

Read-out in test [16]: Tumor necrosis factor receptor 1 (TNFRSF1A), TNFRSF1A (gene 7132)
As to the kind of experiment: LTEA_HepaRG_TNFRSF1A: Life Technologies and Expression Analysis (LTEA) Assay for Tumor necrosis factor receptor 1 (TNFRSF1A) using HepaRG (AID 2283535). Put shortly: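 Differentiated human HepaRG cells were exposed in duplicate for 48 h in serum-free induction medium to eight concentrations (top 100 uM, half-log steps, 0.5% DMSO). TNFRSF1A mRNA was quantified by qRT-PCR, normalized to ACTB, GAPDH and POLR2A, then fitted bidirectionally against DMSO.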

Sequence of Nuclear factor erythroid 2-related factor 2 (Homo sapiens) (Q16236 whole entry, looked up): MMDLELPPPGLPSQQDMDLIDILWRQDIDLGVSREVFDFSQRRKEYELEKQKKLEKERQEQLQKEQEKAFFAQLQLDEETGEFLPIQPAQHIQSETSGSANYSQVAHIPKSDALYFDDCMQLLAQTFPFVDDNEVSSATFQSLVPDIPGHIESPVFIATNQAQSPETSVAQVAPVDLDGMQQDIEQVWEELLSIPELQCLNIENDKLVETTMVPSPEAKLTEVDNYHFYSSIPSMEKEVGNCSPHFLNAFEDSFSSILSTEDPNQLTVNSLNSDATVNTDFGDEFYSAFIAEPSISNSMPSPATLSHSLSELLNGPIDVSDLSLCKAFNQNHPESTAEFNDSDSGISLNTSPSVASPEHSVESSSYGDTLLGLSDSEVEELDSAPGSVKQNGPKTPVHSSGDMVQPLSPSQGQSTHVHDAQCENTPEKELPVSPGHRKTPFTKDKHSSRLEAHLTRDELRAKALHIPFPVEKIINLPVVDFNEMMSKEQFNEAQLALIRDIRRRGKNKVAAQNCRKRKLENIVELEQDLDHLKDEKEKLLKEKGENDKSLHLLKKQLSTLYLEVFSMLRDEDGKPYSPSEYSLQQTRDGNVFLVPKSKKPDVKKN
Sequence of Signal transducer and activator of transcription 3 (Homo sapiens) (P40763 whole entry, looked up): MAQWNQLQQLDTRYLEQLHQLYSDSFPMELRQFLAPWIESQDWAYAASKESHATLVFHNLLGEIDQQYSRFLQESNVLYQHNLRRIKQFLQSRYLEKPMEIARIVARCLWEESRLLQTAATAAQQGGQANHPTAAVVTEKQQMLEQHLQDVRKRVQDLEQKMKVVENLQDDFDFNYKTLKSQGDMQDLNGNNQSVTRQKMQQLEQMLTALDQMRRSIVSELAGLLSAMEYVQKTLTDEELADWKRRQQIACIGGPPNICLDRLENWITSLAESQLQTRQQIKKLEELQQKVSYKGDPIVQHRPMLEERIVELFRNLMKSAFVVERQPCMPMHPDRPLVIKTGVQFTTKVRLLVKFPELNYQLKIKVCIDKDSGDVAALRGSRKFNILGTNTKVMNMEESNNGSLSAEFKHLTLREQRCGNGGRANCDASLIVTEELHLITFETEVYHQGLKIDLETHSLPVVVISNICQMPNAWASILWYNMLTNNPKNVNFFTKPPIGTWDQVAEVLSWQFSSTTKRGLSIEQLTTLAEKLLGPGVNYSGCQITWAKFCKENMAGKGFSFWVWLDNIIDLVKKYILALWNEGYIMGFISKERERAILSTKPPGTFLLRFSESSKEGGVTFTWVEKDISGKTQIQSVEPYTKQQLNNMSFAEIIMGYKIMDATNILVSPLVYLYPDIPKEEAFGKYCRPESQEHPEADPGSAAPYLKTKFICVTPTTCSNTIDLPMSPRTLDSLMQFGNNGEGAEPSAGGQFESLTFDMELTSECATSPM

By AC50 is commonly meant the concentration at which the activity in the assay is half-maximal. On to `CN/C(=N\[N+](=O)[O-])NCc1cnc(Cl)s1`, for which the outcome in [1] is “inactive”; with MYC, MYC (gene 4609), “inactive”; in [2] it was “inactive”; in test [3] it was “inactive”; in test [4] it was “inactive”; in [5], “inactive”. Besides, the result in [6], in [8], in test [9], in test [10], in test [11] and in [12] was inactive. Moreover, the outcome is “inactive” in test [13]; “inactive” in test [14]; “inactive” in test [15]; “inactive” with TIMP1, TIMP1 (gene 7076); “inactive” in test [16]. Moreover, in [7], the AC50 was 36.6 µM (active).
In the case of `O=C(O)c1c(Cl)ccc2cc(Cl)cnc12`, the outcome in test [1] was “inactive”; with MYC, MYC (gene 4609), “inactive”; in test [2], “inactive”; in test [3], “inactive”; in [4], “inactive”; in [5] it was “inactive”. Moreover, the compound was classed as inactive in [6], in test [7], in [8], in [9], in [10] and in test [11]. Besides, the outcome is “inactive” in [12]; “inactive” in test [13]; “inactive” in [14]; “inactive” in test [15]; “inactive” with TIMP1, TIMP1 (gene 7076); “inactive” in test [16].
As for `CS(=O)(=O)c1ccc(C(=O)C2C(=O)CCCC2=O)c([N+](=O)[O-])c1`, the outcome in test [1] is “inactive”; with MYC, MYC (gene 4609), “inactive”; in [2], “inactive”; in test [3] it was “inactive”; in [4], “inactive”; in test [5], “inactive”. Moreover, the compound was called inactive in [6], in [7], in test [8], in test [9], in test [11] and in test [12]. For the same compound, the outcome was “inactive” in [13]; “inactive” in test [14]; “inactive” in [15]; “inactive” in the test with TIMP1, TIMP1 (gene 7076); “inactive” in test [16].
